# Screens: PubChem BioAssay, National Center for Advancing Translational Sciences (NCATS)
# An excerpt weighted towards active compounds, which were near 8.1% of everything screened.
# KB-V1 MDR tox: KB-V1 MDR subline cytotoxicity; KB-V1 MDR cells viability, CellTiter-Glo, 72 h; Potency, µM (series often up to 46.1 µM), actives largely listed as cytotoxic; 3.4% of 400,000 active; AID 1347076; further: on the % scale 0 is the no-effect control and ±100 the full control effect; nearly all actives have a fitted effect of over 60% in size
#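 Cytotoxicity toward P-gp-expressing KB-V1 cells was determined as loss of CellTiter-Glo luminescence after 72 h at 37 degrees C. Compounds were tested in quantitative HTS format across a concentration range, with curves fitted to normalized data.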
# ELG1 DNA repair: inhibitors of ELG1-dependent DNA repair in HEK293T cells | 2.3% of 330,000 active | Potency, µM (top dose mostly 46.1 µM), inactives show top-dose activity change, negative = inhibition, most hits filed as inhibitors | HEK293T ELG1-luciferase reporter, luminescence, 16 h; DNA damage induced by 5-fluorouridine; further: on the % scale 0 is the no-effect control and ±100 the full control effect; nearly all actives have a fitted effect of over 55% in size
#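 5-Fluorouridine DNA damage + compound/DMSO, 2,000 cells/well, 16 h, 37 °C/5% CO2. ONE-Glo, 30 min RT, luminescence. Readout = decrease in reporter signal.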
# SW480 rereplic: inducers of DNA re-replication in SW480 colon cancer cells; SW480 DNA re-replication, Hoechst DNA content imaging, 48 h; 1.8% of 340,000 active; AID 624297; Potency, µM (titrated, usually from 46.1 µM), without a hit: at the highest dose re-replication activation, usual class: activators; further: % of control where 0% means no effect; nearly all actives have a fitted effect of over 55% in size
#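 Image-based read-out: total Hoechst fluorescence of nuclei (405 nm excitation, 500-530 nm emission), with hits raising the fraction of high-intensity nuclei. SW480 colon cells incubated 48 hr with compounds at 37 C.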
# MCF10A rerep: DNA re-replication induction in MCF 10a cells; MCF 10A DNA re-replication, Hoechst nuclear intensity, 48 h; Potency, µM (titrated, usually from 46.1 µM), for inactives: at the highest dose activity, positive = re-replication, most hits filed as activators; 2.9% of 350,000 active; further: % of control where 0% means no effect; nearly all actives have a fitted effect of over 50% in size
# KB-3-1 cytotox: kills parental KB-3-1 adenocarcinoma cells | KB-3-1 viability, CellTiter-Glo ATP luminescence, 72 h | Potency, µM (doses to about 46.1 µM), hits mostly cytotoxic | 1.4% of 400,000 active; further: on the % scale 0 is the no-effect control and ±100 the full control effect; nearly all actives have a fitted effect of over 60% in size
#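 KB-3-1 parental drug-naive adenocarcinoma cells in DMEM/10% FBS, incubated 72 h at 37 C with pin-transferred compounds across a concentration series. Viability by CellTiter-Glo luminescence; concentration-response curves fitted after normalization.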
# * hit, by the source's call; i = inactive; ? = inconclusive; . = no result shown; ! = not confirmed by another sample; [ ] = remark or other dose. The call rests on the fitted dose curve; in most records, active means well fitted curve in the direction sought with a large enough effect; inconclusive means small, poorly fitted or top-dose-only effect, or another doubt; inactive means no such curve, though single readings can be large; an effect the other way counts as inactive or inconclusive. Potency means the concentration at half of the fitted maximal effect.
SMILES,KB-V1 MDR tox,ELG1 DNA repair,SW480 rereplic,MCF10A rerep,KB-3-1 cytotox
CC(C)(C)OC(=O)[C@H](Cc1ccccc1)NC(=O)c1nc[nH]c1C(=O)NCCCCCN,i,-3.3%,-21.3%,13.4%,i
O=C(NCCN1CCCC1)C(c1ccccc1)c1ccccc1,i,-10.9%,?,23.1µM*,i
CCN(CC)CCOC(=O)c1ccc(N/C=C(/C#N)c2nc(-c3ccc4c(c3)OCO4)cs2)cc1,i,7.0%,?,18.4µM*,i
Cc1ccc(NC(=O)C[n+]2cc(-c3ccc(C)cc3)n3c2CCC3)cc1,i,0.0%,-43.8%,0.0%,i
CCC(=O)Nc1ccc(/C(C)=N/NC(=O)c2c(Br)c(C)nn2C)cc1,7.31µM*,?,11.6%,10.4%,i
CCCCCCCCCCCCCCCCCCNc1ccn(C2OC(COP(=O)(O)OCC3OC(n4cc(F)c(=O)[nH]c4=O)CC3O)C(O)C2O)c(=O)n1 (stereo not given),i,.,20.6µM*,10.3µM*,?
COc1ccc(-n2cnc3c(sc4nccc(N(C)C)c43)c2=O)cc1,i,?,-2.5%,-2.6%,i
Cc1ccc(COC(=O)c2cc(S(=O)(=O)N3CCOCC3)ccc2C)cc1,i,23.1µM*,-7.5%,22.6%,i
NC(=O)[C@H]1CC2(CC(c3cccc(NC(=O)COc4ccc(Cl)cc4)c3)=NO2)CN1C(=O)CC(c1ccccc1)c1ccccc1 (stereo not given in full),i,?,-1.6%[9.22 µM],?,?
Cc1ccc(S(=O)(=O)CC(=O)N2CCCC2)cc1,?,?,-9.4%,2.1%,i
O=C(c1cccc(S(=O)(=O)N2CCCCC2)c1)N1CCN(S(=O)(=O)c2ccc(F)cc2)CC1,i,-20.2%,-2.6%,4.8%,i
Nc1c(/C=C2/C=CC(=O)C(O)=C2)c(=O)nc2sc(CC(=O)N3CCCC3)nn12,i,?,-6.0%,-2.8%,i
Cc1cccc(N2CCN(C(=O)c3c(C)nn(Cc4ccccc4Cl)c3C)CC2)c1C,?,20.6µM*,?,14.6µM*,i
Cc1ccccc1NC(=O)/C(C#N)=C/c1ccc(-c2ccc(Cl)c(C(=O)O)c2)o1,i,?,4.4%,6.8%,i
O=C(N/N=C/c1ccccc1Cl)c1ccncc1,i,3.8%,4.3%,?,i
Cc1nc(N2CCN(c3ccccn3)CC2)c2c(C)c(C(=O)Nc3ccccc3F)sc2n1,?,9.2µM*,-4.8%,1.3%,20.6µM*
COc1ccc(C(=O)Nc2cccc(-c3ccc4nncn4n3)c2)cc1,i,11.3%,0.6%,-8.5%,i
COc1cc(C(=O)NNC(=O)c2ccc3c(c2)OCCO3)cc(OC)c1OC,i,-20.1%,-4.3%,-0.3%,i
CC(C)Nc1ncnc2c1cnn2-c1ccc(Cl)cc1,?,?,-0.9%,-9.0%,7.31µM*
Cc1cc2ncc(C(N)=O)cn2n1,i,2.9%,4.11µM*,29.4%,i
Cc1cc2oc(=O)c(CC(=O)NCCCO)c(C)c2c2occ(C(C)(C)C)c12,i,5.8%,4.8%,20.4%,i
CC(=O)Nc1ccc(NC(=O)c2ccc(OCc3c(C)noc3C)cc2)cc1,i,0.0%,7.3%,0.3%,i
CC(C)Cc1nc(N2CCN(C(=O)c3ccccc3)CC2)c(C#N)c2c1CCC2,i,?,15.5%,?,i
COc1ccccc1N=c1oc2cc(O)ccc2cc1C(=O)NCC1CCCO1 (stereo not given),i,6.51µM*,12.8%,7.2%,i
CCCCCc1c(-c2ccccc2)ncn1CCc1ccccc1OC,14.6µM*,.,.,.,?
CN(CC(=O)Nc1c(Cl)cccc1Cl)C(=O)CCc1nc2sc3c(c2c(=O)[nH]1)CCCC3,i,?,8.3%,?,i
CCCc1ccc(-c2cc(C(=O)NN3CCOCC3)c3ccccc3n2)cc1,5.17µM*,?,12.4%,25.8%,i
O=S(=O)(c1ccc(Cl)cc1)c1nc(-c2ccccc2F)oc1NCc1ccccc1,i,.,.,.,i
Cc1nnc(NC(=O)c2nc(S(=O)(=O)Cc3ccccc3)ncc2Cl)s1,?,?,1.4%,?,10.3µM*!
Cc1onc(-c2ccccc2)c1-c1nnc(COC(=O)c2ccc(O)cc2)o1,i,?,-29.6%,6.6%,i
